Experimental data as given in PubChem BioAssay AID504727 (Broad Institute, 2011).
Active and inactive are the calls of the source.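 Rule for the calls: active = fitted half-maximal concentration AC50 at or below ten times the highest valid tested dose, with signal falling as DNA is displaced (actives reach about 34 µM in these data); inconclusive = flat fit at moderate signal loss, or poor fit quality; inactive = the rest, including signal rising instead of falling.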

test: DNA intercalators displacing acridine orange, dose response, artefact control for KSHV LANA DNA-binding inhibitor project, biochemical, fluorescence polarization, cherry-picked samples, set 2 (AID 504727); conditions: AC50: Acridine orange-DNA displacement; series mostly up to 35 µM; activity change, negative = DNA displacement: at the top concentration;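 for activity change, negative = DNA displacement: 0% = median of neutral control wells and -100% = mitoxantrone positive control wells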

Structure (SMILES) | activity change, negative = DNA displacement | AC50
COc1ccc(Br)cc1CNC(=O)CCCc1cn(C)c2ccccc12 | 10.9% (inactive) | –
O=C(c1cccc(S(=O)(=O)NCc2ccccc2)c1)N1CCN(c2ccccc2Cl)CC1 | 0% (inactive) | –
COc1ccc(NC(=O)Cc2nnc(SCC(=O)Nc3nccs3)n2C)cc1 | 4.06% (inactive) | –
Cc1ccc2c(c1)nnn2C1CCN(C(=O)c2cccs2)CC1 | -0.055% (inactive) | –
COc1cccc(OCCNc2ccc([N+](=O)[O-])cn2)c1 | 6.5% (inactive) | –
Cc1ccsc1/C=N/NC(=O)Cc1ccc(Cl)cc1 | 2% (inactive) | –
CC(=O)N/C(=C/c1ccc(OS(=O)(=O)c2ccc(C)cc2)cc1)C(=O)Nc1ccc(C(=O)O)cc1 | 6.02% (inactive) | –
COc1cc(NC(=O)c2ccc(CNc3c(N4CCCC4)c(=O)c3=O)cc2)cc(OC)c1OC | 1.61% (inactive) | –
Oc1ccc2nnc3c(Br)cnn3c2c1 | – | 8.34 µM (active)
Cc1ccc(/C=C/S(=O)(=O)N2CCC(C(=O)O)CC2)cc1 | 2.52% (inactive) | –
Brc1c(CSc2nncc3ccccc23)nc2ccccn12 | 1.8% (inactive) | –
COc1ccc(NC(=O)CN(C)CC(=O)Nc2ccc(N3CCOCC3)cc2)c([N+](=O)[O-])c1 | -1.51% (inactive) | –
Cc1noc(C)c1C(=O)N1CCN(c2ccc(OCc3ccccc3)cc2)CC1 | -11.9% (inactive) | –
O=C(O)CC1(CC(=O)NCc2ccncc2)CCCCC1 | 2.56% (inactive) | –
Cc1cc(Cl)ccc1N1C(=O)CC(NNC(=O)c2cccnc2)C1=O (stereo not drawn) | 4.24% (inactive) | –
COC(=O)c1ccccc1-c1c2ccc(=N)cc-2oc2cc(N)ccc12 | – | 0.035 µM (active)
O=[N+]([O-])c1cc(-n2cnnn2)ccc1N1CCC(Cc2ccccc2)CC1 | -4.6% (inactive) | –
CCOC(=O)c1cnc(SC)nc1Sc1ccc(Cl)cc1Cl | 6.11% (inactive) | –
O=C(Nc1cc(Cl)ccc1-n1cncn1)c1cccs1 | 5.05% (inactive) | –

Structure (SMILES) | activity change, negative = DNA displacement | AC50
CC(C)N(Cc1ccccc1)C(=O)Cn1c(=O)cnc2ccccc21 | 5.73% (inactive) | –
Cn1c2ccccc2c2cnn(CC(=O)Nc3cccc(F)c3)c(=O)c21 | 12.3% (inactive) | –
CCCc1cc(=O)oc2cc(C)cc(OCC(=O)O)c12 | -6.33% (inactive) | –
Cc1cc(C)c2c(c1)NC(C(=O)O)C1CC=CC21 (stereo not drawn) | -1.24% (inactive) | –
O=C(CCN1C(=O)/C(=C/c2ccco2)SC1=S)Nc1ccc(C(=O)O)c(O)c1 | 3.37% (inactive) | –
O=c1c2c(nc3cc(-c4ccc(F)cc4)[nH]n13)CCC2 | 2.38% (inactive) | –
CCNc1nc(NC(C)C)nc(NS(=O)(=O)c2ccc(N)cc2)n1 | 4.91% (inactive) | –
COc1cccc2c1C(=O)c1c(O)c3c(c(O)c1C2=O)C[C@](O)(C(C)=O)C[C@H]3O[C@@H]1C[C@@H](N)[C@@H](O)[C@@H](C)O1 | – | 2.98 µM (active)
COCCN(C(=O)CN1CCCc2ccccc21)c1c(N)n(Cc2ccccc2)c(=O)[nH]c1=O | 8.12% (inactive) | –
Cc1ccc(C(=O)c2coc3ccc(O)c(Cl)c23)cc1 | 2.25% (inactive) | –
O=C(COc1cccc(F)c1)Nc1nc(-c2cccnc2)cs1 | -0.97% (inactive) | –
Cc1ccc(N2CC(C(=O)Nc3nnc(SCC(=O)Nc4nc(C)cs4)s3)CC2=O)cc1 (stereo not drawn) | 0.01% (inactive) | –
Cc1ccccc1NC(=S)NC(C)CCc1ccccc1 (stereo not drawn) | 0.759% (inactive) | –
CN(CC(=O)Nc1ccc(N2CCOCC2)cc1)C(=O)CSc1ccc(Br)cc1 | 3.79% (inactive) | –
Cc1cccc(Nc2nc(N)c([N+](=O)[O-])c(NCc3ccccc3)n2)c1 | 4.16% (inactive) | –
O=C(O)C1Nc2c(O)cc(Cl)c([N+](=O)[O-])c2C2C=CCC12 (stereo not drawn) | -18% (inactive) | –
CS(=O)(=O)Nc1nc2n(n1)C(c1ccccc1)C=C(c1ccc(Br)cc1)N2 (stereo not drawn) | – | 18 µM (active)
CCOC(=O)C(C)(C)N(Cc1ccccc1C)S(=O)(=O)c1ccc(Cl)c([N+](=O)[O-])c1 | 3.3% (inactive) | –
NC(=S)N/N=C/c1cn(CCC(=O)O)nc1-c1cccc(Br)c1 | 1.55% (inactive) | –
